Experiments:
Assay in all cases: log2 ratio of Biotin-Ahx-Ub-VS probe labelling (fragment/DMSO); higher = less target engagement (more negative = stronger competition), active = hit call of the paper (q ≤ 0.05, log2 ratio ≤ -1)
Conditions in all cases: compound concentration: 200 uM; treatment time: 3 h
[1] = target: T1, USP19 (UniProt O94966)
T1 sequence (whole entry): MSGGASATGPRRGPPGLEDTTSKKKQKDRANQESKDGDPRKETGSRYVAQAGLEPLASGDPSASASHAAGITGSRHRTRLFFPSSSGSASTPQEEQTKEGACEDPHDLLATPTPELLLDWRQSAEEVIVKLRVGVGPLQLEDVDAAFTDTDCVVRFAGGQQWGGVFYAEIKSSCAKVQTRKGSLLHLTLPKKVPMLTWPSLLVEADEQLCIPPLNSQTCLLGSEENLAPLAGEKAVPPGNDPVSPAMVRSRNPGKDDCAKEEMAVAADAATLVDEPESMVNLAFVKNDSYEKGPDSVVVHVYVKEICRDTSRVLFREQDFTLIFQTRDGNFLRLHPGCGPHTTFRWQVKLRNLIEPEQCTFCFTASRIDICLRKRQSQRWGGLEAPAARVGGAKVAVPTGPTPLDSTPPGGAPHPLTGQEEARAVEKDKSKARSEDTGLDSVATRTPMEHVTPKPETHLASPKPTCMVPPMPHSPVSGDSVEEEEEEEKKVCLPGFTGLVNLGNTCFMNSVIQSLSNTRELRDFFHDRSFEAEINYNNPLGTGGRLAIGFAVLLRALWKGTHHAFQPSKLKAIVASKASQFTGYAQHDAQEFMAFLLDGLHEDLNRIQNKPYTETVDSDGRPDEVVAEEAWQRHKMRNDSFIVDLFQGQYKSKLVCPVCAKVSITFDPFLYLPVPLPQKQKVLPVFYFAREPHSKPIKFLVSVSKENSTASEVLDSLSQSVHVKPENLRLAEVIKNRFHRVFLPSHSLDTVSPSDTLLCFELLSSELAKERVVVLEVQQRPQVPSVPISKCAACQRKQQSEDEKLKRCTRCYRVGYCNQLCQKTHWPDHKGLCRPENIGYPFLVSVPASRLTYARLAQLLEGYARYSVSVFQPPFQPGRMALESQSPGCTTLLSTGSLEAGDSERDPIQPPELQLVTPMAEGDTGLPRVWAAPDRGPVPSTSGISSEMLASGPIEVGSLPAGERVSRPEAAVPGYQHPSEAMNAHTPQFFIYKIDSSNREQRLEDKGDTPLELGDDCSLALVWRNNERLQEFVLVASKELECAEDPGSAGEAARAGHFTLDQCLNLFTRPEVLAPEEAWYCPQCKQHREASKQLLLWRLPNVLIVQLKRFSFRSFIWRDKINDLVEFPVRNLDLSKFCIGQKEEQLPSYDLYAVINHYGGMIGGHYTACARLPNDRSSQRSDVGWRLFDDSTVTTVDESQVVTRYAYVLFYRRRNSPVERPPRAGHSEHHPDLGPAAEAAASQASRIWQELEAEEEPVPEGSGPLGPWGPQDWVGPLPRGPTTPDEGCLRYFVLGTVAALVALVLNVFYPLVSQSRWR
How it was run: (§1)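 The table lists average log2 ratios of fragment over vehicle, from an unpaired t-test on global-median-normalised Spectronaut label-free quantities. Proteins with ≥2 unique peptides were used. Samples were HEK293T lysate (495 µg) treated in triplicate with fragment at 200 µM or vehicle for 3 h, then with Biotin-Ahx-Ub-VS (0.5 µM final) for 1 h, with labelled DUBs NeutrAvidin-enriched and run by diaPASEF LC-MS/MS.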

[2] = target: T2, USP22 (UniProt Q9UPT9)
T2 sequence (whole entry): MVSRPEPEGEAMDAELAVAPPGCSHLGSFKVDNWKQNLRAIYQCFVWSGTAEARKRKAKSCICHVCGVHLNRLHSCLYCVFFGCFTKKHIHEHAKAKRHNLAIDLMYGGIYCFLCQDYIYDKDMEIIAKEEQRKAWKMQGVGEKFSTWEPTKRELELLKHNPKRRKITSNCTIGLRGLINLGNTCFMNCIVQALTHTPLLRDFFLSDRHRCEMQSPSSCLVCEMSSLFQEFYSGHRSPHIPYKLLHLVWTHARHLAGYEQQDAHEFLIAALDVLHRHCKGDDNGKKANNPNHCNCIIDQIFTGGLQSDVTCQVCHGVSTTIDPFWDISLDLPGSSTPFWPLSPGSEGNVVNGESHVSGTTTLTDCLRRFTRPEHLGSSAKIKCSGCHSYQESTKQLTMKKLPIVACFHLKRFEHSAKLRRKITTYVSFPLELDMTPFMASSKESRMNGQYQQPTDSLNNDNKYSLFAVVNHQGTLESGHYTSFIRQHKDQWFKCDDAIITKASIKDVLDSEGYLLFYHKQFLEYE
How it was run: as §1

[3] = target: USP24 (UniProt Q9UPU5)
Sequence of USP24 (Q9UPU5 whole entry): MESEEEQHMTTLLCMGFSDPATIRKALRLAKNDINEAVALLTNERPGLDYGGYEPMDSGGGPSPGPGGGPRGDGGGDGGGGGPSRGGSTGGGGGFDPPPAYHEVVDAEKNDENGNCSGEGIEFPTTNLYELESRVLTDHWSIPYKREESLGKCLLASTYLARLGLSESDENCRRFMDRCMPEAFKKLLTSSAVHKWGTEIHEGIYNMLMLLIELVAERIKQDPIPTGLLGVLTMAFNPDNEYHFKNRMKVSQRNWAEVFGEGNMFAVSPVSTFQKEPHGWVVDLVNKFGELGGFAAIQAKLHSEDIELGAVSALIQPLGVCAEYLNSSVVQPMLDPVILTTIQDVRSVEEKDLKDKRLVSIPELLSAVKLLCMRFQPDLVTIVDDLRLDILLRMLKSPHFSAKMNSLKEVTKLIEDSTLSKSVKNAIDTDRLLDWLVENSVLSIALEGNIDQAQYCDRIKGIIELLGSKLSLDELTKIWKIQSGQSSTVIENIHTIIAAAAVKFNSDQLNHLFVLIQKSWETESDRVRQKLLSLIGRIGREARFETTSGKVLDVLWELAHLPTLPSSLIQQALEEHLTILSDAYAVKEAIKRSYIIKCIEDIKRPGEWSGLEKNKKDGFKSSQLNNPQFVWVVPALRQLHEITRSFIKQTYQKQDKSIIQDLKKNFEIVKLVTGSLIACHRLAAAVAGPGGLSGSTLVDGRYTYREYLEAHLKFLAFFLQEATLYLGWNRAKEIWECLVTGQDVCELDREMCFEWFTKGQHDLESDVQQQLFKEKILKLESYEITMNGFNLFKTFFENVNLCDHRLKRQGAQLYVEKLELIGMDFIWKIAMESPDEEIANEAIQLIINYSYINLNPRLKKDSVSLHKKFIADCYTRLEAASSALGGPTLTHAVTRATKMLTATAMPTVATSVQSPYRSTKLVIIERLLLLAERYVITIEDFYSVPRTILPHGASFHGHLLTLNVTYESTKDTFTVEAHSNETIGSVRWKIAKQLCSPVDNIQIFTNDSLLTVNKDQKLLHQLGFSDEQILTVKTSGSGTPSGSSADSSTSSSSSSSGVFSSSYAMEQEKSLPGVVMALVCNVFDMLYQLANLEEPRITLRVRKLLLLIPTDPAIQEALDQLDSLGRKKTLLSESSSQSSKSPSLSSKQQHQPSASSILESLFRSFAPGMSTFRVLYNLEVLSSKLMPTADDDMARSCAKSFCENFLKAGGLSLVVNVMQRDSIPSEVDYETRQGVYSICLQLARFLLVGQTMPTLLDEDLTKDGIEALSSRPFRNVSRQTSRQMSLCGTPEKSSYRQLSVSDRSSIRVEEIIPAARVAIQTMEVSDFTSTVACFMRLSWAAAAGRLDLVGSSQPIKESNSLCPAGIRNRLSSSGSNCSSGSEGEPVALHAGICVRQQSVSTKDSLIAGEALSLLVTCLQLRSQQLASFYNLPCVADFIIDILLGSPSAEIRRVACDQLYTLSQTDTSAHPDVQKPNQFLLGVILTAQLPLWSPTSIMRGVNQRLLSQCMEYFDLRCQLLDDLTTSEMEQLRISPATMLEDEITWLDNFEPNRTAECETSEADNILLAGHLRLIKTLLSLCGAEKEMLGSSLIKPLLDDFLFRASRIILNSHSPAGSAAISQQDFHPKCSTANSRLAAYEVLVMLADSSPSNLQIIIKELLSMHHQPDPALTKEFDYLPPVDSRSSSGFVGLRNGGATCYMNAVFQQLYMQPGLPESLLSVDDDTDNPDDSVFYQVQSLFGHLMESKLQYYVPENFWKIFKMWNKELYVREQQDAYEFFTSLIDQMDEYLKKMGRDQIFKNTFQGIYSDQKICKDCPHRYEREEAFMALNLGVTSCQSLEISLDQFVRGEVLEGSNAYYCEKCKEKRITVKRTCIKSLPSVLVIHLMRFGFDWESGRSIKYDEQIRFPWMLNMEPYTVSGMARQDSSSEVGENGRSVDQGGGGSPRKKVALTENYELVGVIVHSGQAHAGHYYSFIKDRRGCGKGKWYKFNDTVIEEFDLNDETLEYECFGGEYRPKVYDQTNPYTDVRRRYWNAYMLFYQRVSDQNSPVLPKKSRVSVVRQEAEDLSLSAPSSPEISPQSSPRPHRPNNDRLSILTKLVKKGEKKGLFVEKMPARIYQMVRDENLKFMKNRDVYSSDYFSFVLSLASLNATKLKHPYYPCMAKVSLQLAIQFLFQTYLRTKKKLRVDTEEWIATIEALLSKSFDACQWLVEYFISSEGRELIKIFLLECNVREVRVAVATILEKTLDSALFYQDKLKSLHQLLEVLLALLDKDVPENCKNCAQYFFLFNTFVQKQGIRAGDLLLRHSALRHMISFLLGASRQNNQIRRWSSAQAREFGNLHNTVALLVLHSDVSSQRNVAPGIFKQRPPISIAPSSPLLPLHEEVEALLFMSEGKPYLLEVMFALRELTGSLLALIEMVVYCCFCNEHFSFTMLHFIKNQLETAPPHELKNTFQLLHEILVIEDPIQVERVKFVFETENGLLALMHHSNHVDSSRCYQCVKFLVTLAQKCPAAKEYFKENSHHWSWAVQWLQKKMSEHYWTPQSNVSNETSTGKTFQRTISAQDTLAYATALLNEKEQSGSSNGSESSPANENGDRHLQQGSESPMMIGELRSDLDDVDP
How it was run: as §1

[4] = target: T3, USP25 (UniProt Q9UHP3)
T3 sequence (whole entry): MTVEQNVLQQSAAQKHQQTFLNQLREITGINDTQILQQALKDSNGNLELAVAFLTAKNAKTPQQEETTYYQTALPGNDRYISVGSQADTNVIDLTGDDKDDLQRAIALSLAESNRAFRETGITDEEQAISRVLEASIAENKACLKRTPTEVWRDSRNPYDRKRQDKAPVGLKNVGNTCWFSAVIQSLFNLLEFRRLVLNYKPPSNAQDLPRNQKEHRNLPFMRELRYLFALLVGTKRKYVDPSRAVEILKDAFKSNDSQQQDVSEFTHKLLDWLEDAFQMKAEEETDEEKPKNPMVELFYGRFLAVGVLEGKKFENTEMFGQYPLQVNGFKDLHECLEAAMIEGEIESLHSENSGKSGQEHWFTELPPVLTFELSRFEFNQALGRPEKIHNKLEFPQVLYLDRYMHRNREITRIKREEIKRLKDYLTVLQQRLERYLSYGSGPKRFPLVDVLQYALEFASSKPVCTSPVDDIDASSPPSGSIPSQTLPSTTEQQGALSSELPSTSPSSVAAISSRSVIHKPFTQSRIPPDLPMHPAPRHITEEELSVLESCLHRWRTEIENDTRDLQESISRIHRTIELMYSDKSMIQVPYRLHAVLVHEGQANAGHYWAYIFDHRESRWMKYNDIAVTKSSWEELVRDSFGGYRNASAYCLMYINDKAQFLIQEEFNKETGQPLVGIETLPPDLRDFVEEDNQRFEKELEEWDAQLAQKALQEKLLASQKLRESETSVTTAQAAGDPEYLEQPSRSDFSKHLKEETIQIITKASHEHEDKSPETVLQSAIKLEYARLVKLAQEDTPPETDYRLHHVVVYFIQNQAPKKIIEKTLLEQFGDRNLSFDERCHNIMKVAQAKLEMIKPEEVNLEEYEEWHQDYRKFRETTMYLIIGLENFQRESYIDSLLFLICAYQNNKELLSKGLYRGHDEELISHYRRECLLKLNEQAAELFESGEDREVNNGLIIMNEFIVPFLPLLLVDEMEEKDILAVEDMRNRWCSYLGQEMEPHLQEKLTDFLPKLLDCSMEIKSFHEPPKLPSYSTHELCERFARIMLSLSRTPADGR
How it was run: as §1

[5] = target: T4, USP28 (UniProt Q96RU2)
T4 sequence (whole entry): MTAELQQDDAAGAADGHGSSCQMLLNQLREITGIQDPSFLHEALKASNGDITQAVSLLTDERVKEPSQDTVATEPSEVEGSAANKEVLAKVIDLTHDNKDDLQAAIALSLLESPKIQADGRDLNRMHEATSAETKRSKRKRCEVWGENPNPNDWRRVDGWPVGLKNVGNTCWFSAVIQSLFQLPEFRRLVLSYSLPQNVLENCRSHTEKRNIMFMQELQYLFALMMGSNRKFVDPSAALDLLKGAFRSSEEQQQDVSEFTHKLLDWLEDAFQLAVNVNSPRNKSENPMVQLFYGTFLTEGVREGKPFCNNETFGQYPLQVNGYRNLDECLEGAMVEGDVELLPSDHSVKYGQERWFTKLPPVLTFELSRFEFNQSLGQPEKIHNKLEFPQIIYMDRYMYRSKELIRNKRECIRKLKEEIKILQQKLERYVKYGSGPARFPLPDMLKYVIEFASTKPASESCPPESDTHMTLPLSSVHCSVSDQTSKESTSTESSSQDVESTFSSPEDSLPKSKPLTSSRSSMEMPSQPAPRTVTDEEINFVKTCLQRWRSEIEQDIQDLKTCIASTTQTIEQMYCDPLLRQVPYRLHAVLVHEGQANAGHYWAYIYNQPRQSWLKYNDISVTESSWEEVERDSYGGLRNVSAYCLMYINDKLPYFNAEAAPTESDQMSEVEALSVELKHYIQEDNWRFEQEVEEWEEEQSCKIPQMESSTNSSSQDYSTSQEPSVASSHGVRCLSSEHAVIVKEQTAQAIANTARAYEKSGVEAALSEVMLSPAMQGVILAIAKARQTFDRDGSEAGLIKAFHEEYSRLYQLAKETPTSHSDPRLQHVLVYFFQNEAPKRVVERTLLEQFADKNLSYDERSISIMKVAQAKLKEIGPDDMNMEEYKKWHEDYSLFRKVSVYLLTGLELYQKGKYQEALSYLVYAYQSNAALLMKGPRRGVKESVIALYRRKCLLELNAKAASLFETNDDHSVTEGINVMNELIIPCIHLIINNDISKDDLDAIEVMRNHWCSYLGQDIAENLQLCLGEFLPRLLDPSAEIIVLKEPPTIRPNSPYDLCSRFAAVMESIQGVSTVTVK
How it was run: as §1

Measured: log2 ratio of Biotin-Ahx-Ub-VS probe labelling

O=C(CCl)NCc1noc(C2CC2)n1
inactive: [1] 0.0297 | [2] -0.122 | [3] -0.225 | [4] -0.329 | [5] -0.393
